Reference: PubChem BioAssay AID1159580 (chemical genetic matrix, 2015)
Values joined by “and” are separate entries in the source; they are usually repeats but may differ in a detail not shown here. Equal values may be shown once. In all, about 5,500 compounds went through this assay and about 2,000 (36%) were called active. Not shown: some 18% with an inconclusive outcome. Cut-off read from the data, not from the text of the source: active = normalized growth mostly below about 0.91 (no sharp cut-off); inconclusive = no clear call, values can overlap the other calls; inactive = mostly above about 0.92. Some of the results follow.

Experiment: chemical genetic growth profiling, strain panel (AID 1159580);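 note: tested at 20 µM; growth read once vehicle control cultures reached saturation at 30 °C; 1 = growth at the plate median or of vehicle wells; lower values mean less growth of the strain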
Conditions: S. cerevisiae deletion strains, growth OD

Measured: normalized growth

CC(=O)Oc1cc(-c2coc3cc(OC(C)=O)c(OC(C)=O)c(OC(C)=O)c3c2=O)cc(OC(C)=O)c1OC(C)=O
0.179 (active) and 1.03 (inactive): locus YJL095W, strain BCK1, stronger effect = lower value
active: locus YAL013W, strain DEP1, stronger effect = lower value 0.67 | locus YAL021C, strain ccr4, stronger effect = lower value 0.81 | locus YAL026C, strain drs2, stronger effect = lower value 0.836 | locus YBL061C, strain skt5, stronger effect = lower value 0.919 | locus YBR023C, strain chs3, stronger effect = lower value 0.841 | locus YBR229C, strain ROT2, stronger effect = lower value 0.89 | locus YBR231C, strain swc5, stronger effect = lower value 0.772 | locus YCL029C, strain bik1, stronger effect = lower value 0.674 | locus YDL035C, strain GPR1, stronger effect = lower value 0.83 | locus YDL074C, strain BRE1, stronger effect = lower value 0.643 | locus YDL101C, strain DUN1, stronger effect = lower value 0.438 | locus YDL192W, strain arf1, stronger effect = lower value 0.899 | locus YDR069C, strain doa4, stronger effect = lower value 0.752 | locus YDR101C, strain arx1, stronger effect = lower value 0.827 | locus YDR137W, strain rgp1, stronger effect = lower value 0.795 | locus YDR162C, strain NBP2, stronger effect = lower value 0.717 | locus YDR297W, strain sur2, stronger effect = lower value 0.914 | locus YDR334W, strain swr1, stronger effect = lower value 0.834 | locus YDR335W, strain msn5, stronger effect = lower value 0.851 | locus YDR502C, strain sam2, stronger effect = lower value 0.898 | locus YEL003W, strain gim4, stronger effect = lower value 0.877 | locus YEL037C, strain rad23, stronger effect = lower value 0.88 | locus YER015W, strain faa2, stronger effect = lower value 0.894 | locus YER111C, strain swi4, stronger effect = lower value 0.469 | locus YER155C, strain BEM2, stronger effect = lower value 0.913 | locus YFR010W, strain ubp6, stronger effect = lower value 0.881 | locus YGL086W, strain mad1, stronger effect = lower value 0.887 | locus YGL173C, strain kem1, stronger effect = lower value 0.85 | locus YGL248W, strain PDE1, stronger effect = lower value 0.845 | locus YGL253W, strain hxk2, stronger effect = lower value 0.862 | locus YGR135W, strain pre9, stronger effect = lower value 0.871 | locus YGR229C, strain SMI1, stronger effect = lower value 0.302 | locus YHR027C, strain rpn1, stronger effect = lower value 0.885 | locus YHR079C, strain IRE1 (second series), stronger effect = lower value 0.794 | locus YHR129C, strain ARP1, stronger effect = lower value 0.844 | locus YHR142W, strain chs7, stronger effect = lower value 0.82 | locus YHR200W, strain rpn10, stronger effect = lower value 0.914 | locus YIL066C, strain RNR3, stronger effect = lower value 0.834 | locus YIL073C, strain SPO22, stronger effect = lower value 0.602 | locus YJL164C, strain tpk1, stronger effect = lower value 0.893 | locus YJL187C, strain SWE1 (second series), stronger effect = lower value 0.273
inactive: locus YAL030W, strain snc1, stronger effect = lower value 0.969 | locus YBR009C, strain hhf1, stronger effect = lower value 0.934 | locus YBR021W, strain FUR4, stronger effect = lower value 0.854 | locus YBR171W, strain sec66, stronger effect = lower value 0.936 | locus YBR279W, strain paf1, stronger effect = lower value 0.937 | locus YCL011C, strain gbp2, stronger effect = lower value 0.93 | locus YCL016C, strain dcc1, stronger effect = lower value 0.948 | locus YCL069W, strain vba3, stronger effect = lower value 0.96 | locus YCR088W, strain abp1, stronger effect = lower value 0.977 | locus YDL005C, strain med2, stronger effect = lower value 0.985 | locus YDL040C, strain nat1, stronger effect = lower value 0.987 | locus YDL185W, strain tfp1, stronger effect = lower value 0.978 | locus YDR001C, strain nth1, stronger effect = lower value 0.977 | locus YDR159W, strain sac3, stronger effect = lower value 0.863 | locus YDR195W, strain ref2 0.947 | locus YDR318W, strain mcm21, stronger effect = lower value 0.967 | locus YDR388W, stronger effect = lower value 0.978 | locus YDR392W, strain spt3, stronger effect = lower value 0.938 | locus YEL061C, strain CIN8 (second series), stronger effect = lower value 0.946 | locus YER016W, strain bim1, stronger effect = lower value 0.972 | locus YER110C, stronger effect = lower value 1.05 | locus YER155C, strain BEM2 (second series), stronger effect = lower value 0.906 | locus YER167W, strain BCK2, stronger effect = lower value 0.949 | locus YGL078C, strain dbp3, stronger effect = lower value 1.01 | locus YGL167C, strain pmr1, stronger effect = lower value 0.956 | locus YGL227W, strain vid30, stronger effect = lower value 0.996 | locus YGL240W, strain doc1, stronger effect = lower value 0.975 | locus YGR252W, strain gcn5, stronger effect = lower value 0.873 | locus YHR013C, strain ard1, stronger effect = lower value 0.877 | locus YHR030C, strain SLT2, stronger effect = lower value 1.05 | locus YHR079C, strain IRE1, stronger effect = lower value 1.07 | locus YHR094C, strain hxt1, stronger effect = lower value 1.03 | locus YIL125W, strain kgd1, stronger effect = lower value 1.03 | locus YIR030C, strain dcg1, stronger effect = lower value 0.974 | locus YJL092W, strain hpr5, stronger effect = lower value 0.964 | locus YJL095W, strain BCK1 (second series), stronger effect = lower value 0.945 | locus YJL115W, strain asf1, stronger effect = lower value 0.978 | locus YJL129C, strain trk1, stronger effect = lower value 0.942 | locus YJL134W, strain LCB3, stronger effect = lower value 0.936 | locus YJL154C, strain vps35, stronger effect = lower value 0.978 | locus YJL166W, strain qcr8, stronger effect = lower value 0.906 | locus YJL168C, strain set2, stronger effect = lower value 1.01 | locus YJL187C, strain SWE1, stronger effect = lower value 0.945 | locus YJR066W, strain TOR1, stronger effect = lower value 0.971
